Out of some 69,000 compounds screened, about 8,600 (12%) showed an effect of 50% or more. The entries come from a sample that favours strong results as a whole.

The assay deals with Plasmodium berghei. The assay can be described thus: Screen against P. berghei liver stage (PbLuc), transformed with Luciferase, at 10uM. It is filed as functional, HepG2. The settings on record: tested at 10 uM.
`Cc1cccc(C(=O)N2CCCC[C@]3(C)NC(=O)CCC[C@H]23)n1`: the INHIBITION is listed as 31.6%. On to `Cn1cc2c(n1)C(CNCC1CCOCC1)OCC2` (centres undefined), for which the INHIBITION is -4.02%.

On to `CNC(=O)c1ccc(C2CCCN(C(=O)c3c(C)noc3C)C2)nc1` (centres undefined), for which the INHIBITION was 17.1%.

As to `Cn1cc(Br)c(C(=O)NCCCn2cc(Br)cn2)n1`, the INHIBITION is reported as -16.3%. On to `COCCN(C)CC(=O)N1C[C@@H]2CC[C@H]1CN(C(=O)c1ccncc1)C2`, for which the INHIBITION is 8.57%. For `CN(C)Cc1ccc(C(=O)N2CCCC(COc3ccc(F)cc3)C2)o1` (centres undefined), the INHIBITION was 63%.

On to `c1cnc(N2CCCC3(CN(CC4CCOCC4)CCO3)C2)cn1` (centres undefined), for which the INHIBITION was -36%. With `O=C(NCCC1=CCCCC1)c1cc(-c2ccc(O)cc2)n[nH]1` the figure was 52.6%; with `CC(C)Oc1ncccc1CNC(=O)NC(C)c1cccs1` (centres undefined), 43.6%; with `COc1ncc(NS(=O)(=O)c2ccc(OC)c(C)c2)c(OC)n1`, 69.6%. On to `CC(C)Cc1cc(C(=O)NCC(O)CN2CCCCCC2)on1` (centres undefined), for which the INHIBITION is given as -8.47%. For `Cc1nc(CCN(C)C(=O)CN2C(=O)OC[C@@H]2c2ccccc2)no1`, the INHIBITION worked out at 44.3%. Consider `CCN1CCOC(CNCc2cnc(C(C)(C)C)s2)C1` (centres undefined), for which the INHIBITION is 46.5%. Turning to `Cc1occc1C(=O)N1CCCC1c1ccc(C(=O)N2CCOCC2)s1` (centres undefined), the INHIBITION is -60.2%.

`O=C(CCc1ccsc1)N1CCC(N2CCNC2=O)CC1`: the INHIBITION was 19.5%. Regarding `Cc1nc(C)n(CC2CCCCN2Cc2nnc(-c3ccco3)o2)n1` (centres undefined), the INHIBITION is reported as -9.07%. As for `CCc1nn(C)c2[nH]nc(NC(=O)c3ccccc3COC)c12`, the INHIBITION is 33.7%. Turning to `CCSC1(CNc2ncc(Br)cn2)CCOCC1`, the INHIBITION worked out at 66.4%.

As for `COCCc1noc(CN2CCOC(CN(C)C)C2)n1` (centres undefined), the INHIBITION turned out to be 15.3%. In the case of `CCN(CC)C(=O)[C@@H]1C[C@H](NC(=O)c2ccn(C(C)(C)C)c2)CN1C`, the INHIBITION was 21.7%. In the case of `O=C(NCC1(N2CCOCC2)CCSC1)Nc1ccccn1` (centres undefined), the INHIBITION is given as 18.6%. Turning to `CCc1cc(NCc2cc3n(n2)CCCN(S(C)(=O)=O)C3)nc(C)n1`, the INHIBITION is given as 53%.

Turning to `CN(C)C(C(=O)N1CCN(CCn2cccc2)CC1)c1cccc(F)c1` (centres undefined), the INHIBITION was 44.7%. `O=C(Nc1cccnc1)NC1(c2cccc(F)c2)CC1`: the INHIBITION is given as -2.39%. With `O=C(C1CCCC1)N1CCCC2(CCN(c3cnccn3)CC2)C1`, the INHIBITION is on record as -9.74%.

`CC(C)NC(=O)CCN1CCC(C(=O)c2cc(F)ccc2F)CC1`: the INHIBITION was determined as 69.3%. As to `CNC(=O)c1cc2c(nc1NCC(C)C)CCN(c1ncccn1)CC2`, the INHIBITION is 85.4%.

`COCCN1CCC2(CC1)CC(N1CCOCC1)c1cc(C)ccc12` (centres undefined): the INHIBITION amounted to 87.4%.

As to `CCn1ncc(CN2C[C@@H]3CCCN3C[C@H]2CCSC)c1C`, the INHIBITION turned out to be 2.71%. For `CCCC(=O)NC1CCCN(c2nc3ccccc3cc2CO)C1` (centres undefined), the INHIBITION was 7.19%.

For `CCCN(CC)C(=O)c1ncn2c1CN(C)S(=O)(=O)c1ccccc1-2`, the INHIBITION was -49.7%.

In the case of `C[C@@H]1CN(S(=O)(=O)c2ccc(F)cc2F)C[C@]1(C)O`, the INHIBITION was 45.6%. Take `COCCCNC(=O)c1cc(C(C)C)nc(N2CCCCCC2)n1`: the INHIBITION was 37.5%. On to `CCCC1(CO)CCCN(c2ncnc3c2c(C)nn3C)C1` (centres undefined), for which the INHIBITION is listed as 25.9%. Next, `Cn1ccc(CN2CC(Cc3nccc4cc[nH]c34)C2)n1`: 41.5%. For `CCc1nc(C2CCCN2C(=O)CCn2cncn2)no1` (centres undefined), the INHIBITION is listed as 30.8%. Next, `Cc1cc(C(=O)N2CCn3cc(CN4CCOCC4)nc3C2)no1`: 68.4%; `COCCN1C(=O)[C@@H]2CC[C@H]1CN(C(=O)Cc1c(F)cccc1Cl)C2`: -107%; `CS(=O)(=O)NC[C@H]1OC[C@H]2CN(Cc3ccsc3)CC[C@H]21`: -24.1%.

On to `Cc1ccc(S(=O)(=O)Nc2ccc(=O)n(C)c2)cc1`, for which the INHIBITION is listed as 46.5%. With `CC(C)=CCN1C(=O)[C@@H]2CC[C@H]1CN(c1ncccn1)C2` the figure was 12.7%; with `Cc1ccc(-c2nc(CSCCC(=O)NC(N)=O)co2)cc1`, 89.6%. On to `COCCN1C(=O)CC[C@@H]2[C@@H]1CCN2S(=O)(=O)C1CC1`, for which the INHIBITION is 43.9%. For `CCC1COCCN1C(=O)NCc1nccn1Cc1ccccc1` (centres undefined), the INHIBITION came to 40.7%. As for `CC(=O)N1CCc2cc(Cl)cc(Cl)c2C1`, the INHIBITION is recorded as 37.7%. As for `CC(C)(C)c1cc(CN2C[C@H]3CC[C@@H](C2)N(Cc2ccccn2)C3)n[nH]1`, the INHIBITION is given as 33.3%. As for `O=C(NC(C(=O)Nc1cc[nH]n1)c1ccccc1)C1CCC1` (centres undefined), the INHIBITION came to 50.7%. Consider `Cc1nc2c(c(=O)[nH]1)CCN(Cc1ccc3c(c1)CCCN3C)C2`, for which the INHIBITION is on record as 31.6%.

For the molecule `O=C(NCC1CC1)c1nc2c(o1)CN(CC1CC1)C2`, the INHIBITION is -48.4%. `CC(C)(C)c1cnc(CN2CCC(NC(=O)C3CCOCC3)CC2)o1`: the INHIBITION came to 30.8%. Consider `COCCNC(=O)[C@@H]1CN(c2cc(OC)ncn2)C[C@H]2OCC[C@H]21`, for which the INHIBITION is reported as 24.9%. With `CC(C)c1ccc(S(=O)(=O)N2CCCC3(CCCN3S(C)(=O)=O)C2)cc1` (centres undefined), the INHIBITION is -3.33%. With `O=C(CCc1ccccc1F)N1CCCC(OCc2cccnc2)C1` (centres undefined), the INHIBITION came out at 48.8%. For the molecule `Cc1cc(OCc2ccc(C(=O)O)s2)ccc1Cl`, the INHIBITION is -61.9%.

With `COc1ncnc2c1CCN(C(=O)Cc1cccc(F)c1)CC2`, the INHIBITION was 52.6%.

`CC(NC(=O)c1ccc(=O)n(C)c1)c1ccc(OCC2CC2)c(F)c1` (centres undefined): the INHIBITION was 40.97%.

As for `Cc1nnc(CCNC2CCN(c3ncnc4c(C)csc34)CC2)s1`, the INHIBITION was 61.8%.

As to `CC(C#N)CSc1ccccc1NCC(=O)NC(C1CC1)C1CC1` (centres undefined), the INHIBITION is recorded as 43.4%.

Regarding `Cc1noc(C2CCCN(C(=O)c3cncc(Br)c3)C2)n1` (centres undefined), the INHIBITION is -27.8%. For `N#Cc1cccc(OCc2ccoc2C(=O)N2CCCCC2)c1`, the INHIBITION is -105%. Turning to `CC(C)c1ccc(CNC(C)c2ccc(S(C)(=O)=O)cc2)cc1` (centres undefined), the INHIBITION is recorded as 6.39%. Consider `Cc1ccoc1C(=O)N1CCOCC2(CCN(c3ncccn3)C2)C1` (centres undefined), for which the INHIBITION is -19.9%.

`O=C1CC(c2ccc(F)c(F)c2)c2snc(C(=O)O)c2N1` (centres undefined): the INHIBITION stood at 27.6%. With `O=C(NCC1CCCCO1)c1cc(Cn2cnc3ccccc32)[nH]n1` (centres undefined) the figure was 31.4%; with `Cc1cccc(NC(=O)c2cccc(OCc3nnnn3C)c2)n1`, 60%; with `COc1ccnc(N2CCN(C(=O)c3ccn(C)c(=O)c3)CC2)n1`, -21.8%. Next, `CCc1ccc(C2CC(=O)Nc3c2c(=O)n(C)c2ncnn32)cc1` (centres undefined): 0.207%; `COCCN1CC(=O)c2sc(NCc3ccccc3)nc2C1`: -0.371%; `COCc1cnc2n1CCN(C(=O)c1cc3ccccc3o1)C2C` (centres undefined): 62%.

These data come from ChEMBL document CHEMBL4513216, “Probing the Open Global Health Chemical Diversity Library for Multistage-Active Starting Points for Next-Generation Antimalarials” (ACS Infect Dis, 2020).
